Hits are enriched below; roughly 3.2% of the tested compounds scored in any of these assays.
Sm TGR block: S. mansoni TGR enzyme inhibition. purified TGR, DTNB reduction, TNB absorbance 405 nm. Potency, µM (titrated, usually from 114 µM), inactives show top-dose activity change, negative = inhibition, most hits filed as inhibitors. 360,000 tested, 3% active; also: nearly all actives have a fitted effect of over 60% in size
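First, TGR (20 nM dispensed) and NADPH were mixed with compound. Second, a 15 min room-temperature incubation followed. Third, further NADPH and then DTNB were added to start the reaction. Finally, TNB absorbance was monitored kinetically.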
AmpC inh detg: AmpC beta-lactamase inhibition with detergent present | P00811 | AmpC hydrolysis of nitrocefin, absorbance 480 nm, 0.01% Triton | Potency, µM (titrated, usually from 114 µM), for the others: at the highest dose activity change, negative = inhibition, most hits filed as inhibitors | 370,000 tested, 0.041% active;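 also: 0% = no-compound wells and -100% = no-enzyme wells; nearly all actives have a fitted effect of over 25% in size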
Target sequence (P00811 whole entry, looked up): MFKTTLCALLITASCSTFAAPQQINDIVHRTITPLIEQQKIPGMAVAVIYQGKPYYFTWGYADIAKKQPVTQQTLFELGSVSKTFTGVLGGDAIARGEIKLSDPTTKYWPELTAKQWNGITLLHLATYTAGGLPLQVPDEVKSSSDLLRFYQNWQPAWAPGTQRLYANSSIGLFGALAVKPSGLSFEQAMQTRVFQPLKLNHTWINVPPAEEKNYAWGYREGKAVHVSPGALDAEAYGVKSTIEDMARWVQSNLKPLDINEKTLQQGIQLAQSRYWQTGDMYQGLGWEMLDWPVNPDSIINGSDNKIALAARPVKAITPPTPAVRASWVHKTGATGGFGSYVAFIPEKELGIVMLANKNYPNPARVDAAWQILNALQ
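20 mM phosphate pH 7.0 + 0.01% (detergent screen) or 0.0001% Triton X-100; 5.3 nM AmpC reagent; cpd preinc 15 min RT; nitrocefin (800 uM stock) to start; A480 q20 s × 4 min; Activity was normalised to no-enzyme and no-compound control wells.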
AmpC no deterg: blocks E. coli AmpC beta-lactamase in detergent-free assay. P00811. AmpC nitrocefin hydrolysis, absorbance 480 nm, 0.0001% Triton. Potency, µM (doses to about 57.1 µM), inactives show at the highest dose activity change, negative = inhibition, usual class: inhibitors. 330,000 tested, 0.52% active. AID 485341;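 also: plate controls were no compound for no effect and no enzyme for full effect; nearly all actives have a fitted effect of over 20% in size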
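AmpC (5.3 nM in the dispensed reagent) in 20 mM phosphate pH 7.0 with 0.01% (detergent screen) or 0.0001% Triton X-100 was preincubated with compounds for 15 min at room temperature. Nitrocefin was then added from an 800 uM solution, and hydrolysis was followed at 480 nm.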
AMA1-RON2 inh: disrupts binding of P. falciparum AMA1 to RON2; 360,000 tested, 0.2% active; AID 720542; AlphaScreen AMA1-biotinylated RON2 peptide binding; Potency, µM (titrated, usually from 58.2 µM), for inactives: at the top dose activity change, negative = inhibition, actives largely listed as inhibitors;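 also: 0% = vehicle wells and -100% = peptide control; nearly all actives have a fitted effect of over 45% in size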
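AMA1 (3D7) with his tag at 25 nM final met compounds first, then biotinylated RON2 peptide at 25 nM; detection used donor plus acceptor beads, 10 µg/mL apiece, read by AlphaScreen after 30 min at room temperature.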
RE007 growth inh: less growth of the S. pombe RE007 Vpr strain; S. pombe RE007 Vpr strain, BacTiter-Glo ATP luminescence, 24 h; Potency, µM (titrated, usually from 92.2 µM), inactives show at the highest dose activity change, negative = less growth, most hits filed as inhibitors; 360,000 tested, 0.21% active; AID 651644; active = well fitted falling curve with a large enough effect; inconclusive = small, poorly fitted or top-dose-only effect; inactive = no such curve, though single readings can be large or run the other way; also: nearly all actives have a fitted effect of over 50% in size
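Fission yeast strain RE007, carrying one chromosomally integrated HIV-1 vpr copy, was seeded at OD 0.01 in PMG+AL medium with 23 nL pinned compound. After 24 h at 30 °C and 99% humidity, viability was read by BacTiter-Glo luminescence.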
Active calls of the source: *; ? = inconclusive; . = not tested or not shown; [ ] = remark or other dose. Unless noted, calls follow the shape of the dose curve; as a rule, active = well fitted curve in the direction sought with a large enough effect; inconclusive = small, poorly fitted or top-dose-only effect, or another doubt; inactive = no such curve, though single readings can be large; an effect the other way counts as inactive or inconclusive. Unless noted, % is scaled to controls: 0 for no effect and ±100 for the full control effect; potency is read from the fitted curve at half-maximal effect.

SMILES | Sm TGR block | AmpC inh detg | AmpC no deterg | AMA1-RON2 inh | RE007 growth inh
Cc1ccc(CSC(Nc2ccc(F)cc2)=C(C#N)C#N)cc1 | -3.4% | 1.2% | -43.0% | -6.6% | 7.1%
O=C(NNc1ccccc1[N+](=O)[O-])Nc1ccc(Cl)c(Cl)c1 | -7.1% | -14.6% | 25.1µM* | -8.1% | 11.4%
O=C(Cn1c(=O)n(-c2ccc(F)c(Cl)c2)c(=O)c2sc3ccccc3c21)NC1CCCCC1 | 4.4% | 9.0% | . | . | .
Cc1cc(NCCCCO)n2c(nc3ccccc32)c1C#N | -6.5% | 0.4% | -10.0% | 32.3% | 1.7%
CCn1cc2c(n1)-c1c(oc(C(=O)Nc3ccc(Br)cc3F)c1C)CC2 | -2.8% | -3.1% | . | . | .
COc1cccc(-n2c(SCC(=O)Nc3nnc(C)s3)nc3c([nH]c4ccccc43)c2=O)c1 | 6.2% | 4.2% | . | . | .
CC1(C)CC(=O)C(C=NCCN2CCN(C3CC(=O)N(c4ccc(Br)cc4)C3=O)CC2)=C(O)C1 (stereo unspecified) | 50.1µM* | -4.3% | 56.8% | 51.4% | ?
O=C(CNC(=O)c1ccco1)OCc1cccc(Cl)c1 | 44.7µM* | ? | -13.3% | 15.9% | 23.7%
Cc1c(NC(=O)c2csc3c2CCCC3)c(=O)n(-c2ccccc2)n1C | -5.3% | -1.4% | -13.7% | 7.0% | -18.4%
CCOC(=O)c1cc(OC(=O)c2ccccc2OC)n(-c2ccccc2)n1 | 35.5µM* | 15.3% | -10.3% | 13.3% | 10.2%
Cc1ccccc1C(=O)NC1(C(F)(F)F)N=C(c2ccccc2)N(Cc2ccccc2)C1=O (stereo unspecified) | -7.4% | -0.6% | . | . | .
CCOC(=O)C1=C(C)NC(C)=C(C(=O)OCC)C1c1cccc([N+](=O)[O-])c1 | . | . | . | -11.0% | 7.9%
Cc1ccc(NC(=O)C2CCCN2S(=O)(=O)c2cccc3nsnc23)c(Br)c1 (stereo unspecified) | -1.2% | -0.7% | . | . | .
O=C(O)c1ccc2c(c1)C1C(Cl)C(Sc3ccccc3[N+](=O)[O-])CC1C(c1cccc([N+](=O)[O-])c1)N2 (stereo unspecified) | ? | -14.1% | 17.8µM* | -29.1% | -11.1%
COc1ccc(S(=O)(=O)N2CCCC2CNC(=O)C(=O)NCc2ccc(C)cc2)cc1 (stereo unspecified) | -3.5% | -7.7% | -6.5% | 18.2% | 1.1%
Cc1ccc(C(=O)COC(=O)C(Cc2c[nH]c3ccccc23)NC(=O)c2ccc(C(C)(C)C)cc2)cc1 (stereo unspecified) | 11.2µM* | -9.2% | . | . | .
COc1cc(C(C2C(=O)CC(C)(C)CC2=O)C2C(=O)CC(C)(C)CC2=O)cc(OC)c1OC | 25.1µM* | 0.6% | -12.3% | 5.1% | 14.9%
O=C(NCc1ccccc1Cl)c1cc2ccccc2o1 | 4.0% | 5.3% | . | . | .
O=C(Cn1cc2c(n1)CCCC2)Nc1cc(C(F)(F)F)ccc1Cl | -13.0% | -5.9% | . | . | .
CN(C)CCCN(C(=O)CCOc1ccccc1)c1nc2ccc(F)cc2s1 | 0.631µM* | -3.2% | -3.9% | -5.2% | -21.8%
C#CCOc1ccc(C2C3=C(CCCC3=O)N(CC(=O)O)C3=C2C(=O)CCC3)cc1Br | 39.8µM* | -9.0% | -4.2% | -12.4% | 1.5%
C=CCOc1ccc(C2C3=C(CCCC3=O)N(CC(=O)O)C3=C2C(=O)CCC3)cc1OCC | 44.7µM* | 2.5% | -3.4% | -10.4% | -9.9%
Cc1nn(Cc2ccc(Cl)cc2Cl)c(C)c1NC(=O)CCl | 39.8µM* | -13.6% | 0.0% | -0.7% | 16.1%
CCCc1nc(C(C)(C)O)c(C(=O)O)n1Cc1ccc(-c2ccccc2-c2nn[nH]n2)cc1 | -0.2% | 44.7µM* | -57.2% | . | .
Cc1ccc2c(c1)c1c(c(=O)n(-c3ccccc3C)c(=O)n1CC(=O)NCc1ccccc1)n2C | -0.6% | ? | . | . | .
SMILES | Sm TGR block | AmpC inh detg | AmpC no deterg | AMA1-RON2 inh | RE007 growth inh
CCOC(=O)c1ccc(-n2c(CCC(=O)O)ccc2-c2cccs2)cc1 | 5.62µM* | 0.7% | -33.8% | -4.6% | ?
Cc1ccc2c(CN3CCCCC3CCO)cc(=O)oc2c1 (stereo unspecified) | 25.1µM* | 1.2% | -14.7% | -2.0% | 18.0%
CN(C1=C(N2CCOCC2)C(=O)c2ccccc2C1=O)c1ccccc1 | 25.1µM* | -4.7% | -3.6% | 15.8µM* | ?
Cc1nn(-c2ccccc2)c2sc(C(=O)Nc3cccc(O)c3)cc12 | 6.7% | 10.5% | . | . | .
COc1ccccc1C(C[N+](=O)[O-])c1c(N)n(C)c(=O)n(C)c1=O (stereo unspecified) | -10.9% | 3.7% | 17.2% | 0.0% | 35.5µM*
Cc1nn(C)c2c1c(C(F)(F)F)cc(=O)n2C(C)C(=O)NCCc1ccccc1 (stereo unspecified) | -3.8% | 1.7% | . | . | .
C=CCNC(=S)N1CCN(CCN=CC2=C(O)CC(c3cccs3)CC2=O)CC1 (stereo unspecified) | -7.2% | ? | 82.7% | 37.0% | 9.7%
COc1cccc2nc3cc(C)c(C)cc3nc12 | -30.3% | 5.8% | 33.7% | -5.8% | 2.82µM*
CNc1sc(C(=O)c2ccccc2F)c(N)c1-c1nc2ccccc2s1 | 25.1µM* | -6.0% | -20.0% | 17.1% | -16.0%[3.69 µM]
COC(=O)CN1C(=O)[C@H]2[C@@H](c3ccc(C)o3)N3C(=O)CN(CC4CC4)C(=O)[C@@]3(C)[C@H]2C1=O | 15.8µM* | -7.2% | 33.2% | 20.5% | -3.8%
Cn1c2ccccc2c(=O)c2cc(C#CC3=CCCCC3)ccc21 | 2.24µM* | -0.8% | -12.4% | 17.7% | -13.1%
Cc1ccc(C(=O)c2cn(CC(=O)Nc3ccc(C)cc3Cl)c3nc(C)ccc3c2=O)cc1 | -8.3% | -5.0% | . | . | .
COc1ccc(-n2nnnc2SCC(=O)NCc2ccco2)cc1OC | -9.4% | ? | 61.9% | -8.7% | -7.5%
CCN(CC)C(=O)c1ccc2c(c1)C1C(Cl)C(Sc3ccccc3[N+](=O)[O-])CC1C(C(=O)O)N2 (stereo unspecified) | 3.16µM* | -5.2% | -16.0% | ? | -2.3%
COc1cccc(-n2nnnc2SCC(=O)NCc2ccco2)c1 | 50.1µM* | 0.6% | -11.1% | -4.7% | 2.6%
COc1ccc(/C=C/C(=O)c2ccc(O)cc2)cc1COc1ccc(F)cc1 | 0.8% | 4.6% | 11.2µM* | -7.7% | -16.1%
Cc1c(C#N)c(NC(=O)CCl)n(Cc2ccc(F)cc2)c1C | 4.47µM* | 1.0% | -41.7% | 2.4% | -4.5%
CC1=C(C)/C(=N/OC(=O)c2cccc([N+](=O)[O-])c2)C=CC1=O | 11.2µM* | ? | -12.6% | 0.0% | -19.9%
CC(C)(C)c1ccc(C2NC(=O)c3n[nH]c(-c4cccs4)c32)cc1 (stereo unspecified) | 3.2% | 0.1% | . | . | .
O=C(CSc1n[nH]c(=O)[nH]c1=O)Nc1ccc2c(c1)C(=O)c1ccccc1C2=O | 0.5% | ? | -42.0% | -6.0% | 5.7%
O=C(CSc1nc2c([nH]c3ccccc32)c(=O)n1-c1ccc(Cl)cc1)N1CCCC1 | 8.8% | 3.9% | . | . | .
O=C1c2cccc3c([N+](=O)[O-])ccc(c23)C(=O)N1c1ccc(Cl)cn1 | 14.1µM* | -13.1% | -11.1% | 0.0% | ?
